# The sample as a whole holds a higher share of hits than the screen did.
# miR-122 inh: activators of miR-122 sensor in Huh7 cells; Huh7 psiCHECK-miR122 Renilla luciferase sensor, 48 h; activation, % at 12.5 µM; 340,000 tested, 0.14% active;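 active means mean activation of 30% or more, with every replicate also reaching 30%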;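 further: 0% = median of neutral control wells and 100% = median of positive control wells; higher luciferase signal means stronger suppression of miR-122 activity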
# * = called active by the depositor.
SMILES,miR-122 inh
C/C=C/c1ccc2c(c1)O[C@@H](CN(C)C(=O)CC1CC1)[C@H](C)CN([C@H](C)CO)S2(=O)=O,4
C[C@@H]1CN([C@H](C)CO)S(=O)(=O)c2ccc(C#CC3CCCC3)cc2O[C@@H]1CN(C)CC1CC1,-6
COc1ccc(C#Cc2cnc3c(c2)C(=O)N([C@H](C)CO)C[C@H](C)[C@@H](CN(C)CC2CCCC2)O3)cc1,1
CC(C)CC#Cc1ccc2c(c1)O[C@H](CN(C)C(=O)c1ccccc1)[C@H](C)CN([C@H](C)CO)S2(=O)=O,42*
COCC#Cc1ccc2c(c1)O[C@H](CN(C)C(C)=O)[C@H](C)CN([C@@H](C)CO)S2(=O)=O,1
Cc1cc(C(F)F)n2ncc(C(=O)NCCc3ccccc3Cl)c2n1,33*
C[C@@H]1CN([C@H](C)CO)C(=O)c2cc(Br)cnc2O[C@H]1CN(C)C(=O)c1cccnc1,-1
COC(=O)C[C@H]1CC[C@H]2[C@H](COc3ccc(NC(=O)Nc4ccccc4C)cc3C(=O)N2C)O1,-117
CCCC(O)C#Cc1cnc2c(c1)C(=O)N([C@H](C)CO)C[C@H](C)[C@H](CN(C)S(=O)(=O)c1ccccc1)O2 (stereo partly drawn),-1
COCC(=O)N(C)C[C@H]1Oc2ncc(C#Cc3ccccc3OC)cc2C(=O)N([C@H](C)CO)C[C@H]1C,9
COCC#Cc1ccc2c(c1)O[C@@H](CN(C)C(=O)C1CCOCC1)[C@H](C)CN([C@H](C)CO)S2(=O)=O,-9
COc1ccc(Cn2c(SCc3ccccc3C)nc3cc(OC)c(OC)cc3c2=N)cc1,62*
C[C@H](CO)N1C[C@H](C)[C@@H](CN(C)C(=O)C2CCOCC2)Oc2ncc(-c3cccc(F)c3)cc2C1=O,-5
Oc1ccccc1/C=N/Nc1nc2ccccc2o1,48*
C[C@@H]1CN([C@@H](C)CO)C(=O)c2cc(-c3ccc(C(=O)N(C)C)cc3)cnc2O[C@H]1CN(C)Cc1ccc(C(=O)O)cc1,5
C[C@H]1CN([C@@H](C)CO)C(=O)c2cc(C#CCc3ccccc3)cnc2O[C@H]1CN(C)CC1CCOCC1,-1
CNC[C@@H]1Oc2cc(C#Cc3cccc(F)c3)ccc2S(=O)(=O)N([C@H](C)CO)C[C@H]1C,-13
C[C@@H]1CN([C@@H](C)CO)C(=O)c2cc(/C=C/c3ccccc3)cnc2O[C@@H]1CN(C)Cc1cccc(C(=O)O)c1,3
CCCC#Cc1cnc2c(c1)C(=O)N([C@@H](C)CO)C[C@H](C)[C@H](CN(C)Cc1cccnc1)O2,-3
COc1ccc2[nH]c(C(=O)O)c(NS(=O)(=O)c3ccc(Cl)s3)c2c1,40*
C[C@H]1CN([C@@H](C)CO)S(=O)(=O)c2ccc(-c3ccncc3)cc2O[C@H]1CN(C)Cc1cncnc1,-8
COCC(=O)N(C)C[C@H]1Oc2cc(C#Cc3cccnc3)ccc2S(=O)(=O)N([C@@H](C)CO)C[C@H]1C,59*
C[C@@H]1CN([C@@H](C)CO)S(=O)(=O)c2ccc(/C=C/c3ccccc3)cc2O[C@H]1CN(C)C(=O)Nc1cccc(F)c1,-9
O=C(Nc1ccc(CN2CCOCC2)cc1)c1ccc(-c2ccc(Cl)cc2Cl)o1,34*
CCC(=O)N(C)C[C@H]1Oc2cc(C#Cc3cccnc3)ccc2S(=O)(=O)N([C@H](C)CO)C[C@@H]1C,-10
SMILES,miR-122 inh
CC(C)C#Cc1ccc2c(c1)O[C@H](CN(C)C(=O)c1ccccc1)[C@@H](C)CN([C@H](C)CO)S2(=O)=O,-35
C[C@@H]1CN([C@@H](C)CO)C(=O)c2cc(-c3cccnc3)cnc2O[C@@H]1CN(C)Cc1ccc(Oc2ccccc2)cc1,2
C[C@H](CO)N1C[C@H](C)[C@H](CN(C)CC2CCCCC2)Oc2ccc(NC(=O)Nc3ccc(C(F)(F)F)cc3)cc2C1=O,44*
CC(C)CC#Cc1cnc2c(c1)C(=O)N([C@H](C)CO)C[C@H](C)[C@@H](CN(C)C(=O)C1CCCCC1)O2,-10
Cc1ccc(-n2ncc(C(=O)Nc3cc(Cl)ccc3C)c2C2CCNCC2)cc1C,36*
CCC(=O)N1C[C@H](C)[C@@H](OC)CN(C)C(=O)c2ccc(NC(=O)C3CCCCC3)cc2OC[C@H]1C,-2
CCC(=O)N(C)C[C@@H]1Oc2ncc(C#C[C@H](C)O)cc2C(=O)N([C@H](C)CO)C[C@@H]1C,0
C[C@@H]1CN([C@@H](C)CO)C(=O)c2cc(-c3ccccc3)cnc2O[C@H]1CN(C)C(=O)Nc1ccc2c(c1)OCO2,-8
C[C@@H]1CN([C@@H](C)CO)C(=O)c2cc(-c3cccnc3)cnc2O[C@@H]1CN(C)S(C)(=O)=O,-9
COc1cccc(S(=O)(=O)N(C)C[C@@H]2Oc3ncc(C#Cc4ccccc4)cc3C(=O)N([C@H](C)CO)C[C@@H]2C)c1,3
Cc1noc(C)c1NC(=O)N(C)C[C@@H]1Oc2ncc(C#Cc3ccc(C(F)(F)F)cc3)cc2C(=O)N([C@H](C)CO)C[C@@H]1C,5
C[C@H]1CN([C@@H](C)CO)S(=O)(=O)c2ccc(-c3ccc(C(=O)N(C)C)cc3)cc2O[C@@H]1CN(C)C,2
C[C@H](CO)N1C[C@H](C)[C@H](CN(C)C(=O)C2CCOCC2)Oc2cc(-c3ccc(C(=O)N(C)C)cc3)ccc2S1(=O)=O,4
NC(=O)Cn1cc(/C=N\NS(=O)(=O)c2ccc(F)cc2)c2ccccc21,-135
C/C=C/c1cnc2c(c1)C(=O)N([C@@H](C)CO)C[C@H](C)[C@@H](CN(C)C(=O)Nc1ccccc1F)O2,-3
CCCNC(=O)N(C)C[C@H]1Oc2cc(C#CCOC)ccc2S(=O)(=O)N([C@@H](C)CO)C[C@H]1C,-10
COc1ccc(-c2ccc3c(c2)O[C@H](CN(C)C(=O)Nc2ccccc2F)[C@H](C)CN([C@@H](C)CO)S3(=O)=O)cc1,32*
C[C@@H]1CN([C@@H](C)CO)C(=O)Cc2cc(N(C)C)ccc2O[C@@H]1CN(C)Cc1ccc(C(=O)Nc2ccccc2N)cc1,-142
CC(=O)N(C[C@@H]1N[C@@H](CO)[C@H]1c1ccc(-c2ccccc2)cc1)C(C)C,67*
COCC(=O)N(C)C[C@@H]1Oc2cc(Br)ccc2S(=O)(=O)N([C@H](C)CO)C[C@@H]1C,0
CCS(=O)(=O)Nc1ccc2c(c1)C(=O)N(C)C[C@@H](OC)[C@H](C)CN(CC1CCCC1)[C@H](C)CO2,38*
CNC[C@@H]1Oc2cc(C#C[C@H](C)O)ccc2S(=O)(=O)N([C@H](C)CO)C[C@H]1C,1
CN1C(=O)c2cc(NC(=O)Cc3cccs3)ccc2OC[C@@H]2O[C@@H](CC(=O)NCC3CCCCC3)CC[C@@H]21,-196
COc1ccc(-c2ccc3c(c2)O[C@H](CN(C)C(=O)c2ccccc2F)[C@H](C)CN([C@@H](C)CO)S3(=O)=O)cc1,13
COCC(=O)N(C)C[C@H]1Oc2ncc(C#Cc3ccncc3)cc2C(=O)N([C@@H](C)CO)C[C@@H]1C,7
C[C@@H]1CN([C@@H](C)CO)S(=O)(=O)c2ccc(-c3cncnc3)cc2O[C@H]1CN(C)C(=O)Cc1ccncc1,3
C[C@H]1CN([C@@H](C)CO)S(=O)(=O)c2ccc(-c3ccc(C(=O)N(C)C)cc3)cc2O[C@@H]1CN(C)C(=O)C1CCOCC1,-9
C[C@@H]1CN([C@H](C)CO)C(=O)c2cc(C#C[C@@H](C)O)cnc2O[C@H]1CN(C)C(=O)CN(C)C,9
CCCNC(=O)N(C)C[C@H]1Oc2ncc(C#Cc3ccccc3F)cc2C(=O)N([C@@H](C)CO)C[C@@H]1C,2

# From PubChem
